Test results published in the supplement of paper PMC12669032.
Unmarked numbers belong to inactive results.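 Rule for the calls: active = AUC reduced over 20% with Padj below 0.05 in at least 2 of 3 replicates; inactive = otherwise.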

Legend:
Assay in all cases: growth AUC relative to DMSO control (median of replicates) (fraction); higher = more growth (less inhibition), active = hit call of the paper
Settings in all cases: 20 µM; 24 h
Coprococcus comes = system: Coprococcus comes
Summary of the method: (§1)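 Starting at OD600 0.05, gut bacterial monocultures in mGAM were grown anaerobically at 37 °C with 20 µM compound (1% DMSO) under pierced gas-permeable seals. OD600 was read every hour for 24 h, and the lowest OD of each curve was set to 0. Area under the growth curve was normalised to the plate median of solvent-only wells, or to row and column medians on the industrial chemical plate, and the median of three biological replicates grown on separate days is given.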

Escherichia coli ED1a = system: Escherichia coli ED1a
Summary of the method: as §1

Escherichia coli IAI1 = system: Escherichia coli IAI1
Summary of the method: as §1

Eubacterium rectale = system: Eubacterium rectale
Summary of the method: as §1

[1] = system: Fusobacterium nucleatum subsp. animalis
Summary of the method: as §1

Lactobacillus gasseri = system: Lactobacillus gasseri
Summary of the method: as §1

Lactobacillus paracasei = system: Lactobacillus paracasei
Summary of the method: as §1

Odoribacter splanchnicus = system: Odoribacter splanchnicus
Summary of the method: as §1

[2] = system: Parabacteroides distasonis
Summary of the method: as §1

Parabacteroides merdae = system: Parabacteroides merdae
Summary of the method: as §1

Roseburia intestinalis = system: Roseburia intestinalis
Summary of the method: as §1

Streptococcus salivarius = system: Streptococcus salivarius
Summary of the method: as §1

| SMILES | growth AUC (Coprococcus comes) | growth AUC (Escherichia coli ED1a) | growth AUC (Escherichia coli IAI1) | growth AUC (Eubacterium rectale) | growth AUC [1] | growth AUC (Lactobacillus gasseri) | growth AUC (Lactobacillus paracasei) | growth AUC (Odoribacter splanchnicus) | growth AUC [2] | growth AUC (Parabacteroides merdae) | growth AUC (Roseburia intestinalis) | growth AUC (Streptococcus salivarius) |
| --- | --- | --- | --- | --- | --- | --- | --- | --- | --- | --- | --- | --- |
| CSc1nc(NC(C)C)nc(NC(C)C)n1 | 0.999 | 1.01 | 0.976 | 0.917 | 0.922 | 1.12 | 0.944 | 0.981 | 1.02 | 0.991 | 1.02 | 1.03 |
| Cc1[nH]c(=O)n(C(C)(C)C)c(=O)c1Cl | 0.999 | 0.983 | 0.942 | 1.01 | 0.978 | 0.927 | 1.06 | 1.02 | 0.968 | 0.995 | 0.986 | 1.02 |
| CO/N=C(/C(=O)OC)c1ccccc1CO/N=C(\C)c1cccc(C(F)(F)F)c1 | 0.976 | 0.978 | 0.985 | 0.973 | 0.953 | 1.1 | 0.831 | 1.01 | 0.887 | 0.901 | 1.06 | 0.998 |
| COCC(=O)N(c1c(C)cccc1C)N1CCOC1=O | 0.939 | 0.975 | 1.02 | 0.964 | 0.882 | 0.914 | 0.953 | 0.984 | 1.03 | 1.01 | 0.994 | 1 |
| CCC(C)Nc1c([N+](=O)[O-])cc(C(C)(C)C)cc1[N+](=O)[O-] (stereo not drawn) | 0.975 | 1.01 | 0.939 | 0.995 | 1.02 | 0.938 | 1.01 | 1.02 | 0.919 | 0.966 | 0.927 | 1.04 |
| CC(C)(C)C(O)C(Oc1ccc(-c2ccccc2)cc1)n1cncn1 (mixture of isomers) | 1 | 1.01 | 1.05 | 0.964 | 1.07 | 0.949 | 0.958 | 0.952 | 0.918 | 0.976 | 1.02 | 1.01 |
| c1ccc2c(c1)ccc1c3ccccc3sc21 | 0.965 | 0.988 | 1 | 0.942 | 1.01 | 0.974 | 1.03 | 0.984 | 1.1 | 1 | 0.964 | 1.05 |
| CCCC(Cn1cncn1)c1ccc(Cl)cc1Cl (stereo not drawn) | 0.919 | 0.997 | 1.03 | 0.73 (active) | 1.05 | 1.05 | 0.987 | 0.962 | 0.991 | 0.969 | 1.02 | 0.915 |
| COc1ccccc1N | 0.993 | 1 | 1 | 1.08 | 1.04 | 1.02 | 1.02 | 1.16 | 1.28 | 1.02 | 1.03 | 0.998 |
| O=C(O)c1ccc(=O)[nH]c1 | 0.999 | 0.99 | 1.03 | 0.976 | 0.982 | 0.972 | 0.987 | 0.985 | 1.02 | 0.983 | 1.01 | 0.981 |
| CNC(=O)Oc1cc(C)c(SC)c(C)c1 | 1.01 | 0.987 | 0.967 | 0.982 | 0.984 | 0.883 | 0.931 | 1.11 | 1.02 | 0.912 | 0.928 | 0.968 |
| CCOP(=S)(OCC)SCn1nnc2ccccc2c1=O | 1.01 | 1.01 | 1.03 | 1.02 | 1.09 | 1.01 | 1.05 | 0.926 | 0.707 (active) | 0.946 | 1.11 | 0.993 |
| N#Cc1cc(I)c(O)c(I)c1 | 1.02 | 0.891 | 0.764 (active) | 0.954 | 0.828 | 0.95 | 0.982 | 0.853 | 0.814 | 0.802 | 0.993 | 0.898 |
| CNC1=C(c2cccc(C(F)(F)F)c2)C(=O)C(c2ccccc2)O1 (stereo not drawn) | 1.06 | 0.998 | 0.992 | 1 | 0.969 | 0.985 | 0.781 | 1.07 | 0.951 | 0.969 | 1.04 | 0.988 |
| OC[C@@H](O)[C@H]1O[C@@H]2O[C@H](C(Cl)(Cl)Cl)O[C@@H]2[C@H]1O (mixture of isomers) | 0.988 | 0.99 | 0.986 | 1.05 | 0.83 | 1.03 | 0.943 | 1.06 | 0.903 | 0.999 | 0.967 | 1.01 |
| CCS(=O)(=O)CCSP(=O)(OC)OC | 0.975 | 1.01 | 0.992 | 0.935 | 0.969 | 1.04 | 1.03 | 0.97 | 1.08 | 0.988 | 1.06 | 0.957 |
| COC(=O)Nc1cccc(OC(=O)Nc2cccc(C)c2)c1 | 1.03 | 1 | 0.966 | 1 | 0.944 | 0.933 | 0.987 | 1.05 | 0.976 | 0.968 | 0.936 | 0.996 |
| CC/C(=N\OC/C=C/Cl)C1=C(O)CC(C2CCOCC2)CC1=O (stereo not drawn) | 1.01 | 1 | 1.03 | 0.996 | 0.983 | 0.994 | 1.1 | 1.04 | 0.998 | 1.02 | 1.02 | 0.994 |
| CC(C)NC(=O)N1CC(=O)N(c2cc(Cl)cc(Cl)c2)C1=O | 1.01 | 1.03 | 0.983 | 0.995 | 0.948 | 1.09 | 0.991 | 1 | 0.979 | 1 | 1.07 | 1.05 |
| CC1(C)C(C=C(Cl)Cl)C1C(=O)OC(C#N)c1cccc(Oc2ccccc2)c1 (stereo not drawn) | 0.945 | 1.01 | 0.98 | 1.05 | 1.05 | 0.776 | 0.951 | 1.07 | 0.98 | 1.02 | 0.871 | 0.937 |
| C=C/C=C/CC1=C(C)C(OC(=O)[C@@H]2C(/C=C(\C)C(=O)OC)C2(C)C)CC1=O.C=C/C=C/CC1=C(C)[C@@H](OC(=O)[C@@H]2C(C=C(C)C)C2(C)C)CC1=O (stereo partly drawn) | 0.953 | 1.01 | 0.966 | 0.858 | 1.04 | 1.02 | 0.864 | 0.985 | 0.954 | 0.932 | 1.02 | 0.947 |
| CCOP(=S)(OCC)SCn1c(=O)oc2cc(Cl)ccc21 | 1 | 0.981 | 0.974 | 1 | 0.93 | 0.918 | 0.994 | 0.979 | 0.892 | 0.955 | 0.932 | 0.98 |
| O=C(NC(=O)c1c(F)cccc1F)Nc1ccc(Oc2ccc(C(F)(F)F)cc2Cl)cc1F | 1 | 1.03 | 1.03 | 0.994 | 0.951 | 1.21 | 0.974 | 0.978 | 0.988 | 1 | 1.1 | 0.985 |
| CCOP(=O)(OCC)Oc1ccc([N+](=O)[O-])cc1 | 1.03 | 0.988 | 1.03 | 0.91 | 1.06 | 1.02 | 1.04 | 1.05 | 0.999 | 0.986 | 1.03 | 1.01 |
